MCF10A rerep – induces DNA re-replication in MCF 10a normal breast cells; MCF 10A DNA re-replication, Hoechst nuclear intensity, 48 h; 350,000 tested, 2.9% active; Potency, µM (titrated, usually from 46.1 µM), for the others: top-dose activity, positive = re-replication, usual class: activators; AID 624296; further: potency means the concentration at half of the fitted maximal effect; % of control where 0% means no effect; nearly all actives have a fitted effect of over 50% in size
ATXN viability – cell viability loss in ATXN counter-screen. S2 cells (HEK-293 line with an ATXN2-luciferase reporter) viability, CellTiter-Fluor protease fluorescence, 24 h. Potency, µM (top dose mostly 56.7 µM), most hits filed as cytotoxic. 400,000 tested, 0.49% active; further: potency means the concentration at half of the fitted maximal effect; nearly all actives have a fitted effect of over 40% in size
SW480 rereplic – induces DNA re-replication in SW480 colon adenocarcinoma cells; 340,000 tested, 1.8% active; AID 624297; SW480 DNA re-replication, Hoechst DNA content imaging, 48 h; Potency, µM (titrated, usually from 46.1 µM), for inactives: top-dose re-replication activation, most hits filed as activators; further: potency means the concentration at half of the fitted maximal effect; % of control where 0% means no effect; nearly all actives have a fitted effect of over 55% in size
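First, 250 cells per well were seeded. Next, compound or vehicle (23 nL) was pinned in, plates sat 48 hr at 37 C. Finally Hoechst was added for 40 min before fluorescence scanning.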
PINK1 modulator – PINK1 expression modulation. 410,000 tested, 0.2% active. PINK1 immunofluorescence, high-content cytometry, 24 h. Potency, µM (titrated, usually from 76.6 µM), without a hit: at the highest dose activation (PINK1 increase), actives largely listed as activators; active means well fitted activation curve with a large enough effect; inconclusive means small, poorly fitted or top-dose-only effect; cell line not stated here; further: potency means the concentration at half of the fitted maximal effect; % of control where 0% means no effect; nearly all actives have a fitted effect of over 65% in size
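Readout is PINK1 immunofluorescence, quantified alongside mitochondrial, cell and nuclear markers by laser-scanning microplate cytometry. Cells from a stable line were exposed to compound titrations (5 concentrations) for 24 hours, with CCCP controls.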
ATXN2 expr inh – ATXN2 expression inhibition; HEK-293 ATXN2-luciferase reporter, luminescence, 24 h; Potency, µM (highest dose often 57 µM), without a hit: top-dose activity change, negative = inhibition, hits mostly inhibitors; AID 1745845; 360,000 tested, 0.72% active; further: potency means the concentration at half of the fitted maximal effect; on the % scale 0 is the no-effect control and ±100 the full control effect; nearly all actives have a fitted effect of over 55% in size
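ATXN2-luciferase reporter cells (luciferase flanked by upstream and downstream ATXN2 gene portions) were treated 24 h at 37 °C with compounds at up to 57 uM. SteadyGlo luminescence gave expression; GF-AFC fluorescence gave viability.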
IL1B secr inh – blocks inflammasome-driven IL-1 beta release; THP-1 LPS/ATP IL-1B secretion, AlphaLISA, 16 h; stronger effect = lower value; activity change, % at 57.5 µM; 360,000 tested, 4.7% active; in the data active means activity change below about -50%; inconclusive means mostly about -30% to -49%; further: on the % scale 0 is the no-effect control and ±100 the full control effect
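THP-1 cells pretreated 1 hr with compounds (up to 57.5 uM final), then stimulated with LPS (250 ng/mL final) plus ATP (1.25 mM final); secreted IL-1B measured by AlphaLISA after 16 hr, decreased signal indicating inhibition.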
* = called active by the depositor; i = inactive; ? = inconclusive; . = no result given; ! = a repeat was not active; [ ] = remark or other dose. Hits are enriched below; roughly 7.1% of the tested compounds scored in any of these assays. Unless noted, the call rests on the fitted dose curve; in most records, active means well fitted curve in the direction sought with a large enough effect; inconclusive means small, poorly fitted or top-dose-only effect, or another doubt; inactive means no such curve, though single readings can be large; an effect the other way counts as inactive or inconclusive.

SMILES	MCF10A rerep	ATXN viability	SW480 rereplic	PINK1 modulator	ATXN2 expr inh	IL1B secr inh
COc1ccc2oc(-c3cccc(NC(=O)c4ccc(C#N)cc4F)c3)nc2c1	.	?	.	3.0%	0.3%	.
Cc1c(P(=S)(c2ccccc2)c2ccccc2)[n+]2ccccc2n1C	0.731µM*	i	-17.6%	-0.5%	-3.1%	-1.3
N#Cc1cccc(NC(=O)N2CC3(CCN(C(=O)Oc4ccccc4)CC3)C2)c1	.	.	.	-0.6%	.	.
c1ccc2c(CCNC3CCCCC3)c[nH]c2c1	-12.1%	i	20.6µM*	?	-20.7%	-26.4
c1ccc(CNC2CCCCCCC2)cc1 (tested in a mixture with another compound)	2.6%	i	-1.2%	-5.7%	-15.6%	-73.7*
Cc1cccc(OP(=O)(Nc2ccc(F)cc2)Oc2cccc(C)c2)c1	?	i	?	22.3%	-24.2%	-72.0*
c1ccc2c(CCN3CCCCC3)c[nH]c2c1	.	i	.	0.6%	9.9%	-12.3
CN1CCN(c2ccc([N+](=O)[O-])c(N/N=C3\CN4CCC3CC4)c2)CC1	1.3%	10µM*	-3.7%	-0.6%	-7.2%	?
O=C1NC(=O)N(c2ccc3c(c2)OCO3)C(=O)/C1=C/c1cccs1	63.5%	i	?	10.6%	-17.2%	-103.8*
C[C@]12CC[C@H]3[C@@H](CCC4=CC(=O)CC[C@@H]43)[C@@H]1CC[C@@H]2OC(=O)CCc1ccccc1	.	i	.	.	-4.3%	.
CCn1c(O)c(C=Nc2ccc(S(N)(=O)=O)cc2)c(=O)n(CC)c1=S	?	i	6.4%	1.7%	-19.6%	-5.1
Oc1cccc2cccnc12	?	12.6µM*!	14.1%	0.3%	11.2µM*!	.
O=C(Oc1ccc2ccc(OC(=O)N3CCCCCC3)cc2c1)N1CCCCCC1	?	?	4.6%	?	-11.1%	22.0
COc1cc(/C=C/[N+](=O)[O-])ccc1OC(=O)c1cccnc1	-4.1%	?	-22.0%	-0.3%	.	?
COc1cccc(C(=O)NCc2nc(-c3cccc(NC(=O)c4ccoc4C)c3)oc2C)c1	.	?	.	-0.4%	.	.
NNc1ccccc1	0.5%	i	0.0%	.	9.3%	.
Clc1cccc(CNCCc2c[nH]c3ccccc23)c1	?	i	?	7.0%	-33.6%	-91.9*
Cc1ccc(N2C(=O)NC(=O)/C(=C\C=C\c3ccco3)C2=O)cc1C	5.8µM*	14.1µM*	?	-0.4%	7.94µM*	-105.1*
Cc1occc1C(=O)Nc1cccc(-c2nc(CNC(=O)c3cccc(C#CC(C)(C)O)c3)c(C)o2)c1	.	31.6µM*	.	2.6%	.	.
CC(C)N(C(=O)CCl)c1ccccc1	?	?	?	-0.5%	-22.1%	-50.5*
CC(=O)N(C)c1cccc(-c2ccnc3c(C(=O)c4cccs4)cnn23)c1	.	.	.	.	76.2%	.
COC(=O)COc1cc(Cl)c(Cl)cc1Cl	.	.	.	-0.9%	.	.
Cc1c(O)c(=O)ccn1C	?	i	-14.4%	-0.6%	-5.0%	9.0
c1cnc(N2CC3(CCNCC3)C2)nc1	.	.	.	0.5%	.	.
CCC(C)N1C(=O)/C(=C\c2cnc(N(C)C)nc2)C(=O)NC1=S (stereo not given)	?	i	19.0%	-1.6%	?	-52.4*

Source: PubChem (National Center for Advancing Translational Sciences (NCATS))
